# Compound activity: PubChem BioAssay, Broad Institute
# Hits are enriched below; roughly 0.61% of the tested compounds scored in any of these assays.
# TcdB inh: TcdB glycohydrolase inhibitors, primary screen, biochemical, single point, plate reader | AID 652162, 2013 | 350,000 tested, 0.24% active | TcdB glycohydrolase enzymatic assay | Toxin B (Clostridioides difficile), P18177 | inhibition, % at 9.99 µM; in the data active means inhibition above about 10%
# BH1578 lux ind: inducers of Vibrio cholerae quorum light production without autoinducers, primary screen, BH1578 luxS cqsA deficient, single point; V. cholerae BH1578 lux reporter, luminescence, 6 h; activation, % at 18.7 µM; 350,000 tested, 0.16% active; AID 588436, 2011; in the data active means activation mostly above about 9.7%, no sharp cut-off
# Yp Topo-I inh: Yersinia pestis topoisomerase I inhibitors, primary screen, biochemical, cleavage product accumulation, plate reader, single point; 360,000 tested, 0.064% active; DNA topoisomerase I (Yersinia pestis CO92); Y. pestis Topo-I cleavage product accumulation; activity, % at 10 µM; in the data active means activity above about 50%, passing the limit was not always enough
# BioA inh: M. tuberculosis BioA enzyme inhibitors, primary screen, biochemical, plate reader, single point, HTS | inhibition, % at 9.99 µM | AID 602481, 2012 | 7,8-diaminopelargonic acid synthase BioA (Mycobacterium tuberculosis) | 360,000 tested, 0.096% active | purified M. tuberculosis BioA enzyme; in the data active means inhibition above about 40%
# FadD28 binding: inhibitors of FadD28 bisubstrate probe binding, primary screen, biochemical, fluorescence polarization, single point; inhibition, % at 12.5 µM; 360,000 tested, 0.22% active; in the data active means inhibition above about 8.5%, passing the limit was not always enough
# * hit, by the source's call; i = inactive; ? = inconclusive; · = no result given.
SMILES,TcdB inh,BH1578 lux ind,Yp Topo-I inh,BioA inh,FadD28 binding
O=[N+]([O-])c1cc(Cl)cc(/C=N\Nc2ccccn2)c1O,·,25*,-9,-1,2
Cc1ccccc1C(C(=O)NC1CCCCC1)N(C(=O)c1ccccn1)c1cccnc1 (stereo not given),14*,-1,1,-1,2
CC(C)N1C(=O)/C(=C/C=C/c2ccco2)C(=O)N(Cc2ccco2)C1=O,·,0,-7,-3,-1
CCn1c(CSc2nnc3ccccn23)nc2cc(C(=O)O)ccc21,·,-1,25,0,13*
Cc1cc(C)cc(C(=O)NCC(=O)OCC(=O)N(C)c2ccccc2)c1,-7,i,3,·,-1
Cc1cccc(S(=O)(=O)N2C[C@@H]3[C@H](c4ccccc42)[C@H](CO)N3Cc2ccc3c(c2)OCO3)c1,-1,·,·,1,·
COc1ccc(C(NC(C)=O)c2cc(Cl)c3cccnc3c2O)cc1 (stereo not given),11*,0,-8,-5,1
CCOC(=O)C1=C(C)Nc2sc(C(=O)c3ccc(OC)cc3)c(N)c2C1c1ccc(C(=O)OC)cc1 (stereo not given),1,0,3,-2,0
C[C@@H]1CCCCO[C@H](CN(C)Cc2ccc(C(=O)O)cc2)[C@H](C)CN([C@@H](C)CO)C(=O)c2cc(NC(=O)NC3CCCCC3)ccc2O1,-1,·,·,1,·
CN(C)c1ccc(NC(N)=S)cc1,-34,i,1,·,-1
Clc1cccc(Nc2ncnc3c2cnn3-c2ccccc2)c1,2,0,-21,-1,-12
CCCCCCCCCCCCCCCCn1cc[n+](CC(C)=O)c1,·,·,-32,·,36*
O=C(C[C@H]1C[C@@H]2c3cc(NC(=O)C4CCOCC4)ccc3O[C@@H]2[C@H](CO)O1)NCc1ccncc1,-2,·,·,-2,·
O=C(NCCc1cccc(Cl)c1)c1ccc(Cl)c([N+](=O)[O-])c1,11*,0,-1,·,-2
Cc1cccc(NC(=O)CN2C(=O)N/C(=C/c3ccc(C)s3)C2=O)c1,·,i,17,·,?
COc1ccc(/C=N/N=C2/NC(=O)C(CC(=O)NC(N)=O)S2)cc1 (stereo not given),11*,i,-3,-1,0
NNC(=O)C(=O)Nc1ccc(O)cc1,10,-1,-6,·,-5
COc1cc(Cn2nnc3ccccc32)ccc1O,18*,0,-17,1,-3
CC(=O)N1[C@@H]2c3ccc(-c4ccccc4)c(=O)n3C[C@H]1[C@H](CO)[C@H]2C(=O)N1CCCCC1,1,·,·,-1,·
N#Cc1ccc(-c2ccc3c(c2)[C@H]2[C@H](CCN2C(=O)c2ccc(F)cc2)[C@H](CO)N3)cc1,·,·,·,10,·
COc1ccccc1N1C(=O)NC(=O)/C(=C/c2ccc([N+](=O)[O-])s2)C1=O,1,·,·,·,·
O=c1oc2c(O)c(O)cc3c(=O)oc4c(O)c(O)cc1c4c23,·,-1,-11,5,14*
O=C(Cn1nc(C(=O)O)c2ccccc2c1=O)Nc1cc(Cl)cc(Cl)c1,1,0,-4,1,·
CN(C)CC#Cc1ccc([C@H]2[C@H](CO)N3CCCCN(C(=O)C4CCCC4)C[C@@H]23)cc1,1,·,·,2,·
O=c1c([N+](=O)[O-])cccn1Cc1cccc(Br)c1,1,46*,-6,2,-4
SMILES,TcdB inh,BH1578 lux ind,Yp Topo-I inh,BioA inh,FadD28 binding
O=S(=O)(Nc1ncccn1)c1ccc(NC(=S)Nc2ccccc2)cc1,0,0,4,0,-2
O=c1cc(CSc2nnnn2-c2ccccc2)[nH]c2[nH]n(-c3ccccc3)c(=O)c12,·,1,-6,1,8.9*
O=C(NC(=S)NNC(=O)c1ccccc1F)c1cccnc1,15*,i,1,-4,-1
CCOCCCn1c(=O)c2ccccc2n2c(=S)[nH]nc12,25*,i,5,1,-2
CN1C(=O)c2cc(NC(=O)Cc3cccs3)ccc2OC[C@H]2O[C@@H](CC(=O)NCC3CCCCC3)CC[C@H]21,-1,·,·,-1,·
COc1ccc(-c2nc(CN3CCN(Cc4cccc(F)c4)CC3)c(C)o2)cc1,1,-1,55*,4,0
O=C(CSc1c2c(nc3cc(Cl)ccc13)CCCC2)NCCN1CCOCC1,2,i,-3,·,-4
O=C(c1cc(Br)c(Br)s1)N1CCN(C/C=C/c2ccccc2)CC1,·,6,58*,-3,-1
Cc1ccc(NC(=S)NNC(=O)c2ccc(N3CCOCC3)c([N+](=O)[O-])c2)cc1Cl,·,0,-2,·,11*
Cc1cccc(NC(=O)Cn2c(=O)oc3cc(S(=O)(=O)N4CCCC4)ccc32)n1,0,0,2,3,14*
CCC(=O)Nc1ccc2c(c1)C(=O)N(C)C[C@H](OC)[C@@H](C)CN(C(=O)NC(C)C)[C@@H](C)CO2,0,·,·,-1,·
O=C1NN(c2ccc(Cl)cc2)C(=O)/C1=C\c1ccc(-c2cccc(C(=O)O)c2)o1,-2,0,-4,·,23*
COc1ccc2c3c(n(C)c2c1)[C@@H](CO)N(C(=O)CN1CCOCC1)CC31CN(C(C)=O)C1,-1,·,·,·,·
COc1ccc(C2CC(c3ccccc3)=NN2c2ccc(S(N)(=O)=O)cc2)cc1OC (stereo not given),0,i,12,·,2
Cc1[nH]c2ccc3ncccc3c2c1C,·,0,-6,·,2
O=C(COC(=O)/C=C/c1ccccc1)Nc1cccnc1Cl,-2,i,9,-1,-4
CNC(=O)C[C@@H]1CC[C@H]2[C@H](COc3ccc(NS(=O)(=O)c4ccccc4C)cc3C(=O)N2C)O1,11*,·,·,1,·
CCCC(=O)Nc1ccc2c(c1)OC[C@H](C)N(Cc1ccc(-c3ccccn3)cc1)C[C@@H](C)[C@H](OC)CN(C)C2=O,-12,·,·,0,·
O=C(O)c1ccccc1C(=O)c1ccc2c(c1)N(Cc1cccc(F)c1)C(=O)CO2,21*,-1,-5,·,1
CC(=NCCCn1ccnc1)c1c(-c2ccccc2)[nH]n(-c2nc3ccccc3s2)c1=O,·,i,16,41*,-6
O=c1oc2ccccc2c(N2CCCCC2)c1CN1CCCCC1,·,25*,-3,-1,-2
CCOC(=O)c1cc(-c2ccc(/C=C3/C(=O)NC(=O)C(C#N)=C3C)o2)ccc1Cl,0,-1,-4,6,15*
